Measured values reported in the supplement of paper PMC6897291.

Tested on: RIVA
Assay: growth inhibition by drug alone (1 - RLU/untreated control) (fraction); higher = stronger inhibition
Conditions: 177Lu-lilotomab satetraxetan 0 ug/ml
Procedure: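 RIVA (RI-1) ABC-DLBCL cells were pretreated or not for 18 h with 0.5 ug/ml 177Lu-lilotomab satetraxetan (600 MBq/mg), washed and seeded (3000 cells/well) on 384-well plates pre-printed with the Selleck Cambridge Cancer Compound library. Viability was read by RealTime-Glo luminescence on days 3-6 after seeding. Effect = 1 - RLU/mean RLU of the 48 untreated no-drug control wells per plate; Bliss score = (M-E)/(1-Fa).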

Row | SMILES | growth inhibition by drug alone (10 nM, time (day): 3) | growth inhibition by drug alone (10 nM, time (day): 4) | growth inhibition by drug alone (10 nM, time (day): 5) | growth inhibition by drug alone (10 nM, time (day): 6) | growth inhibition by drug alone (100 nM, time (day): 3) | growth inhibition by drug alone (100 nM, time (day): 4) | growth inhibition by drug alone (100 nM, time (day): 5) | growth inhibition by drug alone (100 nM, time (day): 6)
1 | CCC1(c2ccc(N)cc2)CCC(=O)NC1=O (stereo not given) [Aminoglutethimide (Cytadren)] | -0.0651 | -0.101 | -0.237 | -0.445 | -0.578 | -0.484 | -0.518 | -0.688
2 | CC(O)(CS(=O)(=O)c1ccc(F)cc1)C(=O)Nc1ccc(C#N)c(C(F)(F)F)c1 (stereo not given) [Bicalutamide (Casodex)] | 0.121 | 0.0197 | -0.0376 | -0.206 | 0.0203 | -0.00253 | -0.0289 | -0.0827
3 | Cc1cc2c(C(C)C)c(O)c(O)c(C=O)c2c(O)c1-c1c(C)cc2c(C(C)C)c(O)c(O)c(C=O)c2c1O [Gossypol] | -0.235 | -0.278 | -0.288 | -0.349 | -0.0878 | -0.143 | -0.172 | -0.216
4 | N.N.[Cl][Pt][Cl] [Cisplatin] | -0.00407 | -0.0943 | -0.0938 | -0.114 | 0.0654 | -0.0804 | -0.0914 | -0.104
5 | CC1=C2C[C@H]3[C@@H](CC=C4C[C@@H](O)CC[C@@]43C)[C@@H]2CC[C@]12O[C@@H]1C[C@H](C)CN[C@H]1[C@H]2C [Cyclopamine] | -0.0274 | 0.0131 | -0.0438 | -0.264 | 0.0149 | 0.0126 | -0.0321 | -0.131
